Assay [1] in a line: NCI Yeast Anticancer Drug Screen. Data for the rad50 strain (AID 155).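 Further: 0% = growth of vehicle-only cultures of the same strain.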 The conditions noted are these: S. cerevisiae rad50 strain growth inhibition, stronger effect = higher value; at 50.0 µM unless noted. A digest of the protocol:
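Cells are treated with compound, grown, and their growth is then scored against vehicle-only cultures of the same repair-deficient yeast strain.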

Assay [2] can be described thus: NCI Yeast Anticancer Drug Screen. Data for the mec2-1 strain (AID 157). The conditions noted are these: S. cerevisiae mec2-1 strain, stronger effect = higher value; at 50.0 µM unless noted. In a few lines: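 Yeast mec2-1 mutant treated with compound. Readout: growth inhibition vs vehicle controls.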
Assay [3] is described as follows: NCI Yeast Anticancer Drug Screen. Data for the sgs1 mgt1 strain (AID 161).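 Further: 0% = growth of cultures given vehicle only.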 The conditions noted are these: S. cerevisiae sgs1 mgt1 strain, stronger effect = higher value; at 50.0 µM unless noted. A digest of the protocol:
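Read-out: growth inhibition vs vehicle controls. Cells: mutant yeast strain deficient in DNA damage repair.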

Assay [4] is described as follows: NCI Yeast Anticancer Drug Screen. Data for the cln2 rad14 strain (AID 165).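 Further: 0% = growth equal to vehicle treated cultures.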 The conditions noted are these: S. cerevisiae cln2 rad14 strain, stronger effect = higher value; at 50.0 µM unless noted. In a few lines:
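cln2 rad14 yeast strain; compound exposure; growth inhibition read vs vehicle controls.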

Assay [5] in a line: NCI Yeast Anticancer Drug Screen. Data for the bub3 strain (AID 167). The conditions noted are these: S. cerevisiae bub3 mutant strain, stronger effect = higher value; at 50.0 µM unless noted. A digest of the protocol: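 Part of a panel of yeast mutants defective in DNA damage repair or cell cycle regulation. Each strain is grown with compound, and inhibition is calculated relative to solvent-treated cultures.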

A short description of assay [6]: NCI Yeast Anticancer Drug Screen. Data for the mlh1 rad18 strain (AID 175). The conditions noted are these: S. cerevisiae mlh1 rad18 strain growth inhibition, stronger effect = higher value; at 50.0 µM unless noted. A digest of the protocol: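 Yeast w/ defined DNA-repair lesions; compound exposure; growth vs vehicle controls → % inhibition.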

SMILES strings stand for the structures. This is part of a sample that, as a whole, favours compounds with a hit. Of some 79,000 tested, about 15% had one in any assay. Unmarked numbers belong to inactive results. Active and inactive are the calls of the source. No stated cut-off is given here; in the data, active means growth inhibition above about 70%; inactive means the rest.

Consider `Cc1c2c(c(O)c3sccc13)C(C)(C)OC2=O`, for which the growth inhibition was -3.75% in assay [1]; -1.8% in assay [2]; -9.6% in assay [3]; -59% in assay [4]; -26.4% in assay [5]; -3.1% in assay [6].
As to `O=C(Nc1cc(Cl)c(Cl)cc1Cl)C(=O)C(C(=O)c1ccccc1)C1OC(=O)c2ccccc21` (stereo not given), the growth inhibition in assay [1] was -18.6%; in assay [2], -34.8%; in assay [3] it was -25.1%; in assay [4] it was -0.5%; in assay [5] it was -10.2%; in assay [6], -10.3%.
Take `Cc1cc2nncn2c2ccccc12`: the growth inhibition in assay [1] is 9.15%; in assay [2], -3.55%; in assay [3] it was -2.9%; in assay [4], -12.3%; in assay [5], 1.2%; in assay [6], 11.2%.
For the compound `Oc1ccccc1/C=N\N=C\NN/C=N/N=C/c1ccccc1O`, the growth inhibition is -8.1% in assay [1]; -0.75% in assay [2]; -4% in assay [3]; 13.8% in assay [4]; 6.4% in assay [5]; 5.55% in assay [6].
On to `COC(=O)C(=O)C(C(=O)OC)C(=O)C(=O)Nc1ccccc1C(N)=O` (stereo not given), for which the growth inhibition in assay [1] is -33.5%; in assay [2], -7.55%; in assay [3], -25.6%; in assay [4], -10.2%; in assay [5] it was -27.9%; in assay [6], -21.2%.
Take `CCOC(=O)CCC(NC(=O)OCc1ccccc1)C(=O)NNC(=O)OC(C)(C)C` (stereo not given): the growth inhibition in assay [1] was 30.1%; in assay [2], 22%; in assay [3] it was 36.5%; in assay [4], 15.7%; in assay [5], 5.15%; in assay [6] it was 21.3%.
For the compound `N#CCCOc1ccc(N)cc1`, the growth inhibition in assay [1] is 0.55%; in assay [2] it was -5.2%; in assay [3] it was 7.15%; in assay [4], 3.75%; in assay [5], 8.65%; in assay [6], 17.6%.
In the case of `CCC(CC)C(O)C(C)C(C)O` (stereo not given), the growth inhibition in assay [1] was 1.3%; in assay [2], -8.8%; in assay [3] it was -10.6%; in assay [4], 4.8%; in assay [5], -11.2%; in assay [6] it was -4.75%.
As for `COc1ccc2c(c1)OC[C@@H]1c3cc(NC(=O)c4ccccc4)c(OCc4ccccc4)cc3N(S(=O)(=O)c3ccccc3)[C@H]21`, the growth inhibition in assay [1] was -23.9%; in assay [2], -13.9%; in assay [3], -2.1%; in assay [4], -2.5%; in assay [5], -9%; in assay [6] it was 9.4%.
For the compound `C(#Cc1ccccc1)COc1ccccc1`, the growth inhibition in assay [1] was 9.9%; in assay [2], 11.9%; in assay [3] it was -15.1%; in assay [4] it was 1.5%; in assay [5] it was 17.1%; in assay [6], -5.25%.
On to `C1CSCCSS[C@@H]2CCCCC2SC1` (stereo not given in full), for which the growth inhibition in assay [1] was -12.8%; in assay [2], -25.1%; in assay [3], -0.55%; in assay [4] it was -11.9%; in assay [5], -12.1%; in assay [6], -17.1%.
In the case of `C=C(C)C1CC[C@@](C)(O)[C@H](C#N)C1` (stereo not given in full), the growth inhibition in assay [1] was 6.15%; in assay [2], -15.7%; in assay [3], -22.8%; in assay [4], -12.2%; in assay [5] it was -38.5%; in assay [6] it was -44%.
Regarding `O=C(O)CCN1C(=O)CSC1=S`, the growth inhibition is 6.7% in assay [1]; 2.15% in assay [2]; -21.8% in assay [3]; -2.4% in assay [4]; 20.6% in assay [5]; -5.7% in assay [6].
As to `CC1(C)C(=O)C=C(c2ccccc2)C1(O)c1ccccc1` (stereo not given), the growth inhibition in assay [1] was -9.45%; in assay [2], -29.9%; in assay [3], 16.9%; in assay [4] it was 5.35%; in assay [5], 22.4%; in assay [6] it was -38.5%.
On to `CC1=Nc2ccccc2S/C1=C(/C)NNS(=O)(=O)c1ccc(C)cc1`, for which the growth inhibition is 10.1% in assay [1]; -0.05% in assay [2]; 0.25% in assay [3]; -6.3% in assay [4]; 7.75% in assay [5]; 18.1% in assay [6].
Turning to `NC(=O)CSCC(N)=O`, the growth inhibition in assay [1] was 0.75%; in assay [2], -13.9%; in assay [3] it was 3.45%; in assay [4], 6.05%; in assay [5], -2.75%; in assay [6], 22%.
`CC(=O)O[C@@H]1C(=O)C=C(C)[C@@H]2[C@@H](OC(=O)C=C(C)C)[C@H]3OC(=O)C[C@H]4[C@@H](C)[C@@H](O)[C@]5(O)OC[C@]34[C@H]5[C@@]12C`: the growth inhibition in assay [1] is 87.4% (active); in assay [2], 71.5% (active); in assay [3], 71.8% (active); in assay [4] it was 88.5% (active); in assay [5], 79.5% (active); in assay [6], 91.8% (active).
Take `c1ccc(-n2ncnn2)cc1`: the growth inhibition in assay [1] was -6.5%; in assay [2], -11.3%; in assay [3] it was -8.55%; in assay [4], -41.1%; in assay [5], 24.4%; in assay [6], -1.75%.
For the compound `CN(C(=O)CCC1OCCO1)c1cc(N)ccc1OCc1ccccc1`, the growth inhibition in assay [1] was 15.3%; in assay [2], -0.7%; in assay [3], -7.2%; in assay [4], 4.8%; in assay [5] it was 19.9%; in assay [6], -18.6%.
In the case of `Nn1c(N=Nc2c(O)[nH]c3ccccc23)n[nH]c1=S`, the growth inhibition in assay [1] was 45.9%; in assay [2], 5.5%; in assay [3], 57%; in assay [4], 15.9%; in assay [5] it was 6.35%; in assay [6] it was 23.9%.
